# The sample as a whole holds a higher share of hits than the screen did.
# Pf Dd2 inh – blocks in vitro growth of P. falciparum Dd2 | P. falciparum Dd2 growth, SYBR Green, 72 h | Potency, µM (doses to about 28.9 µM), most hits filed as inhibitors | actives 4.3% (n = 120,000) | AID 1347417; active = well fitted inhibition curve with a large enough effect; also: nearly all actives have a fitted effect of over 65% in size
#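 Infected erythrocytes (Dd2, 0.3% parasitemia, 2.5% hematocrit final) are added to compound in RPMI-1640/Albumax II medium, grown 72 h at 37C in low oxygen, then lysed with saponin/Triton-X containing SYBR Green and read by fluorescence.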
# A number is an active result; n = inactive; [ ] = dose if it differs, or a comment.
SMILES,Pf Dd2 inh
CNC(=O)[C@H]1C[C@H](Oc2ccccc2)CN1C(=O)CCc1nc2ccccc2s1,n
O=C1[C@@H]2C[C@@H](CN2C2COC2)Oc2ccccc2N1Cc1ccccn1,n
CCN1C(=O)CCc2cc(NC(=O)NC3CCCC3)ccc21,n
CC(C)CCNC(=O)c1ccc(N2CC3CC(C2)[C@H]2CCCC(=O)N2C3)nc1 (stereo partly drawn),n
CCC(=O)NCc1cccnc1Oc1ccccc1OC,n
O=C(C1CCCC1)N1CC2(CCCN2Cc2cccnc2)Cc2ccccc21 (stereo not drawn),11µM
CCOC(=O)c1c(NC(=O)c2ccc(S(=O)(=O)N(CCOC)CCOC)cc2)sc2c1CC(C)(C)NC2(C)C,10µM
O=C(Cn1c(-c2cccs2)cc2ccccc21)NCCCN1CCN(c2ccccc2F)CC1,8.9µM
CN(C1CCCCC1)S(=O)(=O)c1ccc2c(c1)c(=O)c(C(=O)NCc1ccc(F)cc1)cn2C,n
Cc1ccc(NC(=O)Cn2c(-c3ccc(F)cc3)nc(C)c(CCO)c2=O)c(Cl)c1,n
CN(C)[C@@H]1CN(C(=O)CN2CCCCCC2)CC[C@@H]1CO,n
CCCc1noc(-c2cn(C3CCN(C(=O)c4cccc(N(C)C)c4)CC3)nn2)n1,3.5µM
O=C(CCC1N=C2c3ccccc3N=C(SCc3ccc(Cl)cc3)N2C1=O)NCc1cccs1 (stereo not drawn),n
CC(C)(C)CC(=O)N1C[C@@H](CO)[C@H](c2nc(-c3ccncc3)no2)C1,n
COCCN1C(=O)c2ccccc2C(C(=O)NCc2ccc(F)cc2)C12CCCC2 (stereo not drawn),n
O=C(C[C@H]1NC(=O)c2ccccc2NC1=O)Nc1cccc2[nH]ccc12,n
O=C(O)CO[C@@H]1COCC[C@H]1NC(=O)CCCn1cncn1,n
CCn1cc(C(=O)N2CCN(c3ccccc3OC)CC2)c2cc(OC)c(OC)cc2c1=O,n
O=C(NCCc1cccs1)C1CN(S(=O)(=O)C2CC2)CC12CCCCC2 (stereo not drawn),n
Cc1noc(-c2cn(C3CCN(C(=O)c4ccc(C)c(F)c4)CC3)nn2)n1,n
Cc1ccc(S(=O)(=O)c2nc(S(=O)(=O)c3ccc(C)cc3)c(NC(C)C)s2)cc1,n
O=C1COCCN1c1cc(-c2cnc3[nH]ccc3c2)cn2cncc12,n
O=C1NCCCCCCN(S(=O)(=O)c2cccs2)[C@H]2CCC[C@@H]12,n
CC(=O)Nc1ccc(NC(=O)CN2C(=O)NC(c3ccccc3Cl)C3=C2COC3=O)cc1 (stereo not drawn),n
O=C(CCCn1ccnc1)N1CCn2nc(C(O)Cc3ccccc3)cc2C1 (stereo not drawn),n
SMILES,Pf Dd2 inh
CCOc1ccccc1N1CCN(C(=O)CCn2ccn3nc4c(c3c2=O)CCCC4)CC1,n
Cc1cccc(Nc2nc(Nc3cccc(C)c3)nc(N3CCOCC3)n2)c1,11µM
CN(C)c1ccc(CN2CCC[C@H]2c2nc(-c3ccnc(N4CCC(C(N)=O)CC4)c3)no2)cc1,n
CN(CCc1ccccc1)C(=O)c1cc2c(s1)CCN(C(=O)c1ccc(Cl)cc1)C2,n
CC(C)N1CCC2(CC1)CN(C(=O)C1CCOCC1)Cc1ccccc1O2,n
CC1=C[C@@H](CN(C)CCc2ccccn2)[C@H](C(C)C)C[C@H]1Cc1nnc(-c2ccccc2)o1,2.2µM
COc1ccc(S(=O)(=O)c2c(O)c3ccc(C(=O)NCc4ccc(Cl)cc4)cc3[nH]c2=O)cc1,n
Cc1c(-c2ccc(Cl)cc2)c(=O)oc2c(CN3CCN(C)CC3)c(O)ccc12,10µM
CCc1noc(-c2ccn3c(CNC(=O)c4ccoc4)nnc3c2)n1,n
CCCn1cc(C2CCN(S(=O)(=O)c3ccccc3Cl)CC2)c2ccccc21,n
CC(=O)Nc1ccc(C2(C(=O)NCc3cccs3)CCCCC2)cc1,n
O=C(NC1CC1)c1ccc(Cn2c(SCc3ccccc3F)nc3cccnc32)cc1,n
O=C(NC1CCN(C(=O)N2CC3CC(C2)[C@H]2CCCC(=O)N2C3)CC1)c1n[nH]c2ccccc12 (stereo partly drawn),n
Clc1ccc(-c2cnc([C@@H]3COCCN3Cc3ccccc3)[nH]2)cc1,10µM
Cc1ccc(-c2noc(C(C)Oc3ccccc3)n2)nn1 (stereo not drawn),n
Cc1c(Cl)cccc1NC(c1ccc(F)cc1)c1nnc(-c2ccccc2)o1 (stereo not drawn),n
Cc1ccccc1CN1CCc2nc(C(=O)N3CCOCC3)oc2CC1,n
CCCc1cc(=O)oc2c3c(ccc12)OCN(Cc1ccc(OC)cc1)C3,10µM
O=C(O)C[C@@H]1CCN(C(=O)COc2ccccc2)C[C@@H]1CCN1CCN(c2cccc(C(F)(F)F)c2)CC1,n
COCCN(C)C[C@H]1C[C@H](CO)CN(C(=O)c2c(C)cccc2OC)C1,n
Cc1nc2c(c(-c3ccc(Cl)cc3)n1)CN(C(=O)c1ccccc1)CC2,n
Cc1ccc(Cn2cc(S(=O)(=O)c3cccc(C)c3)c(=O)c3cc(F)c(N4CCOCC4)cc32)cc1,10µM
CCc1nc2c(c(-c3ccc(Cl)cc3)n1)CCN(CCC(C)C)CC2,n
Cc1ccc(C(=O)N2CCc3sc(C(=O)NCc4cccc(F)c4)cc3C2)cc1,n
Cc1ccc(NC(=O)N2CCN(c3nnc(C)c4c(C)n(-c5ccccc5)nc34)CC2)c(Cl)c1,n
SMILES,Pf Dd2 inh
COc1cc(OC)cc(C(=O)Nc2ccc3nc4c(c(Nc5ccc(OC)c(OC)c5)c3c2)CCCC4)c1,n
CSc1ncc(CN2CCOC(Cc3cccc(C(F)(F)F)c3)C2)cn1 (stereo not drawn),n
COCCN1C(=O)CS(=O)(=O)C12CCN(C(=O)COc1ccc(Cl)cc1)CC2,n
CCN(Cc1ccccc1)C(=O)CC1CCCN(c2cnn(CC)c(=O)c2)C1 (stereo not drawn),n
CS(=O)(=O)Nc1ccc(C2(C(=O)N3CCN(c4ccccn4)CC3)CCCCC2)cc1,n
Cn1nccc1CN1CCC2(CC1)Cc1ccccc1NC2=O,n
CCOCCOC1CCN(C(=O)c2nn(C)c3ccccc23)CC1,n
CS(=O)(=O)N1CC2(CCCN2Cc2cccc(C(N)=O)c2)Cc2ccccc21 (stereo not drawn),14µM
COCCCNC(=O)C1CCN(Cc2cc3ccccc3n2Cc2ccccc2C)CC1,n
CN1CCN(c2ccc(-c3noc([C@@H]4CCCN4Cc4ccccc4)n3)cn2)CC1,7.94µM
Cc1nc(-c2ccc(OC3CCN(C(=O)NC(C)C)C3)cc2)no1 (stereo not drawn),n[5.79 µM]
NCc1cn[nH]c1-c1ccccc1,n
O=C(COc1ccc(F)cc1)N1CCCC(n2cc(-c3nc(C4CC4)no3)nn2)C1 (stereo not drawn),n
O=C(NC1C[C@H]2CC[C@@H](C1)N2C(=O)CCCc1ccccc1)c1ccc(F)cc1 (stereo partly drawn),8.9µM
CCN1c2cc(C(=O)NCCC3=CCCCC3)ccc2C(=O)N2CCCCC21 (stereo not drawn),n
COc1ccc(NC(=O)c2ccc3c(c2)OCCN(CCC(F)(F)F)C3)c(F)c1,n
COc1cc(CNC(=O)C2CCN(c3cn[nH]c(=O)c3)C2)cc(OC)c1 (stereo not drawn),n
Cc1noc(C)c1S(=O)(=O)N1CCCCC(NC(=O)c2c[nH]c(=O)cn2)C1 (stereo not drawn),n

# Screening results deposited in PubChem BioAssay by National Center for Advancing Translational Sciences (NCATS).
